This is an account of results in PubChem BioAssay AID1851 (National Center for Advancing Translational Sciences (NCATS), 2009).

Each structure is given as a SMILES string. Values joined by “and” are separate entries in the source; they are usually repeats but may differ in a detail not shown here. Identical values can stand only once. Among all 16,000 compounds or so, about 5,800 (36%) were called active. Not shown: some 23% with an inconclusive outcome. Calls come from the whole dose curve; as a rule, active = well fitted curve in the direction sought with a large enough effect; inconclusive = small, poorly fitted or top-dose-only effect, or effect the other way; inactive = no such curve, though single readings can be large or run the other way. Some of the results follow. Some compounds were tested as several samples or in several runs, with calls that do not always agree.
% is set by controls: 0 for no effect and ±100 for the full control effect.

The target of the assay is Cytochrome P450 2C19 (Homo sapiens) (UniProt P33261). The assay can be described thus: Cytochrome panel assay with activity outcomes. Particulars: recombinant CYP, pro-luciferin dealkylation, luminescence, p450-cyp2c19; series mostly up to 57.1 µM; activity, negative = inhibition: at the top concentration.
Chain of Cytochrome P450 2C19 (Homo sapiens) (P33261 whole entry, looked up): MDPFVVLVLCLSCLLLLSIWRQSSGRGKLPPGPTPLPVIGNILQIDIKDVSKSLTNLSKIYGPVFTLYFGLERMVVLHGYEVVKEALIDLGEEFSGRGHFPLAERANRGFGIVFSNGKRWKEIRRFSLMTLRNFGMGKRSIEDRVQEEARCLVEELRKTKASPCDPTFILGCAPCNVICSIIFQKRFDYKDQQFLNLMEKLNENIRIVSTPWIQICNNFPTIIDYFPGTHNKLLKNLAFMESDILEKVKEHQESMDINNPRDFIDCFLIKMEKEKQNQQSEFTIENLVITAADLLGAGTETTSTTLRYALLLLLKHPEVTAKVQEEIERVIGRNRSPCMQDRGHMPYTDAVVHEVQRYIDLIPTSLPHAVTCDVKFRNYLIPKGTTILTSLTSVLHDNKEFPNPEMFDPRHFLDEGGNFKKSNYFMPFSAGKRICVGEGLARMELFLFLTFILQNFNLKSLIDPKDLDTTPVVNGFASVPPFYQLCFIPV
In the case of `O=C(Nc1ccc(F)cc1)c1cc(S(=O)(=O)N2CCCCC2)cs1`, the half-maximal activity concentration (AC50) (commonly the concentration at which the activity in the assay is half-maximal) was 22.4 µM (active).
For `COc1cc(C)cc(OC)c1/C=C\C(=O)O`, the activity, negative = inhibition is -0.542% [at 11.4 µM] (inactive).
Regarding `O=S(=O)(O)c1ccc2c(N=Nc3cccc4ccccc34)c(O)c(S(=O)(=O)O)cc2c1`, the “activity, negative = inhibition” value is 13.7% [at 11.4 µM] (inactive).
`CN1CCN(/C=N/C2=C(C#N)C(c3ccccc3)C3=C(CC(C)(C)CC3=O)O2)CC1` (configuration not stated): the AC50 is 20 µM (active).
As for `O=C(COc1ccc(Br)cc1)N1CCC(c2ccccc2)C1` (configuration not stated), the concentration at half-maximal activity (AC50) was 1.12 µM (active).
On the same count and under the same terms, the same measure for `COc1ccc(NC(=O)Cn2cccc2)c(OC)c1`: 2.24 µM (active); for `O=C(NCCNS(=O)(=O)c1ccccc1Cl)c1cc(OCC(F)(F)F)ccc1OCC(F)(F)F`: 14.1 µM (active).
Turning to `Cc1cccc(-c2nnc(SCc3ccccc3)o2)c1`, the half-maximal activity concentration (AC50) was 11.2 µM (active).
Take `COc1ccc(-n2c(-c3cnccn3)n[nH]c2=S)cc1`: the “activity, negative = inhibition” value is -4.23% (inactive).
Still for that read-out and setting: the same measure for `CO[C@H]1COC(=O)C/C=C\[C@H](C)[C@@H](OC)COC(=O)[C@@H](C)COC(=O)C/C=C\[C@@H]1C`: -29.5% [at 11.4 µM] (inactive); for `CN(C)CCNS(=O)(=O)N(C)C`: 0.116% [at 11.4 µM] (inactive).
Regarding `Cc1noc(C)c1-c1ccc2ncnc(N(C)Cc3ccco3)c2c1`, the AC50 was 5.01 µM (active).
Regarding `Cc1ccc(-n2nc(C)c3c2OC(N)=C(C#N)C3c2ccco2)cc1` (configuration not stated), the AC50 is 8.91 µM (active).
Consider `COc1cccc(/C(O)=C2/C(=O)C(=O)N(CCCN3CCOCC3)C2c2ccncc2)c1` (configuration not stated), for which the “activity, negative = inhibition” value is -13.8% (inactive).
Still for that read-out and setting: the same measure for `CCc1ccc(NC(=O)c2cc(C(C)C)on2)cc1`: -13.3% (inactive).
Turning to `CN(C)CCCO[C@H]1[C@H]([C@H](O)CO)O[C@H]2OC(C)(C)O[C@@H]21`, the “activity, negative = inhibition” value was 36.3% (inactive).
With `Cn1c(SCC(=O)Nc2ccccc2)nc(O)cc1=O`, the AC50 is 22.4 µM (active).
Consider `N#CC(c1ccc(Cl)cc1)(c1ncc(C(F)(F)F)cc1Cl)N1CCOCC1` (configuration not stated), for which the half-maximal activity concentration (AC50) was 11.2 µM (active).
The same measure, in the same setting: the same measure for `CC(C)(C)c1ccc(C(=O)N2CCC(C(=O)NCCC3=CCCCC3)CC2)cc1`: 15.8 µM (active).
On the same count and under the same terms, the same measure for `CCCn1nc2cc(C(=O)NCc3ccccc3OC)ccc2c1OCC`: 20 µM (active).
As to `O=C1C[C@H](c2ccccc2)[C@@H](c2ccc(Br)cc2)O1`, the half-maximal activity concentration (AC50) was 0.398 µM (active).
Take `CCOC(=O)[C@]1(CC(=O)O)CCCC1=O`: the “activity, negative = inhibition” value is 5.42% [at 11.4 µM] (inactive).
The same measure, in the same setting: the same measure for `CC1CCCC(C)N1CCNC(=O)Cn1nc(-c2ccccc2)ccc1=O` (configuration not stated): -25.2% (inactive); for `O=c1cc(N2CCOCC2)oc2c(-c3ccccc3)cccc12`: -23.1% (inactive).
On to `CCNc1ncc2nc(-c3ccccc3)c(=O)n(C3CC3)c2n1`, for which the “activity, negative = inhibition” value was -28.2% (inactive).
Still for that read-out and setting: the same measure for `COc1cccc(Nc2ncc3nc(-c4ccc(Cl)cc4)c(=O)n(C4CC4)c3n2)c1`: -31.9% (inactive).
Turning to `O=C1C[C@@H](O)[C@@H](O)[C@H]2[C@@H]3C(=O)N(Cc4ccccc4)C(=O)[C@@H]3CC[C@H]12`, the activity, negative = inhibition is -9.62% [at 11.4 µM] (inactive) and 25.4% [at 11.4 µM] (inactive).
In the case of `CCC(C(=O)Nc1cccc(C(F)(F)F)c1)c1ccccc1` (configuration not stated), the “activity, negative = inhibition” value was -24.6% (inactive).
As to `O=S(=O)(C=C(c1ccccc1)c1ccccc1)c1ccccc1`, the AC50 is 2.82 µM (active).
On to `CC(C)n1nnnc1SCC(=O)NCc1ccc2c(c1)OCO2`, for which the AC50 was 5.01 µM (active).
Same read-out and setting: the same measure for `CN(Cc1ccco1)c1cc(-c2ccccc2Cl)ncn1`: 7.94 µM (active).
As to `CCCCN(CC)C(=O)Cc1ccccc1OC`, the AC50 is 4.47 µM (active).
For `Cc1cc(O)c(C(C)C)cc1NC(=O)Nc1cccc2ccccc12`, the half-maximal activity concentration (AC50) was 0.0501 µM (active).
On the same count and under the same terms, the same measure for `c1ccc(SCc2nc3ccccc3[nH]2)cc1`: 1.41 µM (active); for `CCCCCCN1Cc2ccccc2C1`: 10 µM (active).
The same measure, in the same setting: the same measure for `O=C(Nc1ccc(Cl)cc1)OCc1cc(-c2ccccc2)on1`: 0.447 µM (active).
With `CC(=O)OC[C@H]1O[C@@H](O/N=C(\C)CCC(=O)OC[C@@H]2O[C@H](C#Cc3ccccc3)C=C[C@@H]2Oc2ccc(C)cc2)[C@H](OC(C)=O)[C@@H](OC(C)=O)[C@H]1OC(C)=O`, the “activity, negative = inhibition” value is -18.3% [at 11.4 µM] (inactive).
Consider `COC(=O)[C@@H]1C[C@H]1[C@@H](NC(=O)c1cccnc1)c1ccccc1`, for which the “activity, negative = inhibition” value is -22.1% (inactive).
For the compound `O=C1CCCc2ccccc2N1Cc1cccc(Cl)c1`, the half-maximal activity concentration (AC50) was 0.501 µM (active).
For `COc1cccc(C(=O)N(C)c2nnc(-c3ccncc3)s2)c1`, the AC50 is 0.0501 µM (active).
On to `Clc1cccc(Cl)c1NC1=NCCN1`, for which the concentration at half-maximal activity (AC50) result was “inactive and 5.01 µM (active)”.
As to `CCOC(=O)c1cc(C(=O)OCC)cc(-n2cc(O)c(C(=O)OCC)n2)c1`, the AC50 was 14.1 µM (active).
As to `O=C(Nc1ccc([N+](=O)[O-])cc1Cl)c1cc(Cl)ccc1O`, the “activity, negative = inhibition” value is -30.4% (inactive).
With `O=C(CCc1ccccc1)NNC(=O)c1ccco1`, the “activity, negative = inhibition” value was -17.8% (inactive).
For the compound `COc1cccc(Nc2ncc3nc(-c4cccs4)c(=O)n(-c4ccccc4)c3n2)c1`, the “activity, negative = inhibition” value is 4.9% (inactive).
Still for that read-out and setting: the same measure for `N=C(N)SCCSC(=N)N`: 2.37% [at 11.4 µM] (inactive).
Consider `c1ccc2c(c1)oc1c(NCCCn3ccnc3)ncnc12`, for which the concentration at half-maximal activity (AC50) is 3.55 µM (active).
Take `CC1CSc2nc3sc4c(c3c(=O)n21)CCCC4` (configuration not stated): the AC50 was 15.8 µM (active).
Regarding `O=C1CCc2cc(OCCCCc3nnnn3C3CCCCC3)ccc2N1`, the “activity, negative = inhibition” value was 28.7% (inactive).
The same measure, in the same setting: the same measure for `CCn1c(CC(=O)Nc2ccc(C)cc2)nnc1SCC(=O)Nc1nc(C)cs1`: 1% (inactive).
Take `Cc1cccc(C)c1OC[C@@H](N)C(C)C`: the “activity, negative = inhibition” value was -15.9% (inactive).
The same measure, in the same setting: the same measure for `Cc1ccc(C)c(C(=O)CN2C(=O)c3ccccc3S2(=O)=O)c1`: -41.5% (inactive).
The same measure, in the same setting: the same measure for `O=C(O)[C@H]1[C@H](C(=O)O)[C@H](C(=O)O)C[C@@H]1C(=O)O`: 24.8% [at 11.4 µM] (inactive).
The same measure, in the same setting: the same measure for `CO[C@@H]1COC(=O)CC=C[C@@H](C)[C@@H]2C=C[C@@H](O)[C@@H](COC(=O)C/C=C\[C@H]1C)O2`: -8% [at 11.4 µM] (inactive); for `CC(=O)C[C@H](O)[C@@H](NC(=O)OC(C)(C)C)C(C)C`: -9.61% [at 11.4 µM] (inactive).
For the compound `Cc1cc(C)c(NC(=O)NC(=O)c2ccc(F)cc2)c(C)n1`, the AC50 entry was “inactive”.
On the same count and under the same terms, the same measure for `FC(F)(F)c1ccccc1-c1cncnc1NCc1cccs1`: 20 µM (active).
